# Laboratory results published in the supplement of paper PMC7366291.
# Where a name gives a salt, the structure may show the parent alone. ± gives the standard deviation or the standard deviation of the averaged measurements.
# Legend:
# Settings in all cases: 25 µM; exposure: 24-48 hpf
# [1] = tested on: Danio rerio Tg(wt1b:EGFP) embryo, pronephros; test: glomerular separation, fold change vs DMSO control; higher = glomeruli further apart (abnormal)
# Summary of the method: (§1)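 Using a Fiji macro, distances and angles were calculated from 16 reference points set by hand on maximum projections of pronephroi imaged dorsally (470 nm, 10 z-slices) in agarose-filled 96-well plates. The dechorionated Tg(wt1b:EGFP) zebrafish embryos had received 25 μM compound in 0.5% DMSO in HEPES-buffered E3 with 0.003% PTU from 24 to 48 hpf at 28.5°C. Values more than 2 SD from a feature's mean were excluded. Each feature appears as a fold change over the mean of DMSO-treated embryos from the same day.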
# [2] = tested on: Danio rerio Tg(wt1b:EGFP) embryo, pronephros; test: glomerular width (mean of left and right), fold change vs DMSO control; higher = wider glomerulus
# Summary of the method: as §1
# [3] = tested on: Danio rerio Tg(wt1b:EGFP) embryo, pronephros; test: fraction of imaged embryos annotated as normal kidney; higher = less nephrotoxic; extreme values may be limits of the assay
# Summary of the method: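 Tricaine-anaesthetised Tg(wt1b:EGFP) zebrafish larvae were oriented dorsally in agarose-filled 96-well plates, and their pronephroi were recorded by widefield fluorescence at 470 nm in 10 z-slices. Before this, the dechorionated embryos had been exposed in 12-well plates to 25 μM compound in 0.5% DMSO and 5 mM HEPES-buffered E3 with 0.003% PTU, from 24 to 48 hpf at 28.5°C. Maximum projections were annotated manually for each embryo, and the read-out is the fraction per treatment classed as normal kidney.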
# [4] = tested on: Danio rerio Tg(wt1b:EGFP) embryo, pronephros; test: pronephric angle neck segment to proximal convoluted tubule (mean of left and right), fold change vs DMSO control; higher = larger pronephric angle
# Summary of the method: as §1
Compound,glomerular separation [1],glomerular width [2],fraction of imaged embryos annotated as normal kidney [3],pronephric angle neck segment [4]
CCn1cc(C(=O)O)c(=O)c2cc(F)c(N3CCNCC3)nc21 [Enoxacin],0.719 ± 0.29,0.9596 ± 0.0034,0.727,1.06 ± 0.017
CCC1(c2ccccc2)NC(=O)N(C)C1=O (stereo unspecified) [Mephenytoin],1.13 ± 0.4,0.9232 ± 0.0066,0.75,1.0068 ± 0.00059
Clc1ccc2c(c1)C(N1CCNCC1)=Nc1ccccc1O2 [Amoxapine],1.04 ± 0.33,0.9699 ± 0.0014,0.75,1.02 ± 0.039
Cc1cccc(Nc2ccccc2C(=O)O)c1C [Mefenamic acid],5.08 ± 1.4,0.617 ± 0.064,0,1.63 ± 0.059
NCCCCCC(=O)O [Aminocaproic acid],0.833 ± 0.35,0.961 ± 0.022,1,1.02 ± 0.055
"CC(C)NCC(O)c1ccc(O)c(O)c1 (single isomer, unassigned; (-)) [(-)-Isoproterenol hydrochloride]",0.881 ± 0.24,1.033 ± 0.0021,0.833,1.02 ± 0.021
CCn1cc(C(=O)O)c(=O)c2ccc(C)nc21 [Nalidixic acid sodium salt],1.31 ± 0.59,1.11 ± 0.025,0.25,1.19 ± 0.022
CC(C)OC(=O)C(C)(C)Oc1ccc(C(=O)c2ccc(Cl)cc2)cc1 [Fenofibrate],6.84 ± 3.3,0.648 ± 0.076,0,1.801 ± 0.0082
CC(C)NCC(O)COc1ccc(COCCOC(C)C)cc1 (stereo unspecified) [Bisoprolol fumarate],1.2 ± 0.41,1.07 ± 0.03,0.583,0.999 ± 0.083
CN1CCC(=C2c3ccccc3CCc3sccc32)CC1 [Pizotifen malate],1.26 ± 0.48,0.84842 ± 0.00054,1,1.06 ± 0.0029
CN(CCCCCCCCCCN(C)C(=O)Oc1cccc([N+](C)(C)C)c1)C(=O)Oc1cccc([N+](C)(C)C)c1 [Demecarium bromide],1.54 ± 0.77,0.923 ± 0.032,1,1.078 ± 0.0073
OC(CCN1CCCCC1)(c1ccccc1)c1ccccc1 [Pridinol methanesulfonate salt],0.797 ± 0.22,1.02 ± 0.06,1,0.986 ± 0.089
Cc1cc(O)c(C(=O)N[C@@H](C(=O)N[C@@H]2C(=O)N3C(C(=O)O)=C(CSc4nnnn4C)CS[C@H]23)c2ccc(O)cc2)cn1 [Cefpiramide],1.22 ± 0.39,0.985 ± 0.089,0.833,0.9442 ± 0.0043
CN(Cc1ccc(C(C)(C)C)cc1)Cc1cccc2ccccc12 [Butenafine Hydrochloride],0.932 ± 0.4,0.9818 ± 0.007,0.909,1.05 ± 0.12
COc1cc2nc(N3CCN(C(=O)C4CCCO4)CC3)nc(N)c2cc1OC (stereo unspecified) [Terazosin hydrochloride],0.764 ± 0.26,1.04 ± 0.027,0.833,0.9878 ± 0.0069
CN1CCCC(n2nc(Cc3ccc(Cl)cc3)c3ccccc3c2=O)CC1 (stereo unspecified) [Azelastine hydrochloride],0.737 ± 0.21,0.885 ± 0.04,1,1.11 ± 0.024
CN1[C@@H]2CC[C@H]1C[C@@H](OC(c1ccccc1)c1ccccc1)C2 [Benztropine mesylate],0.821 ± 0.18,1 ± 0.025,0.833,1.04 ± 0.011
CN(C)CCC=C1c2ccccc2CCc2ccccc21 [Amitryptiline hydrochloride],1.3 ± 0.62,0.973 ± 0.14,0.917,1.02 ± 0.072
Nc1ccc(S(N)(=O)=O)cc1 [Sulfanilamide],0.646 ± 0.14,1 ± 0.063,0.833,0.996 ± 0.0089
Nc1ccc(S(=O)(=O)Nc2ccccn2)cc1 [Sulfapyridine],0.906 ± 0.35,1.07 ± 0.03,0.75,1 ± 0.083
CS(=O)(=O)c1ccc([C@@H](O)[C@@H](CO)NC(=O)C(Cl)Cl)cc1 [Thiamphenicol],0.938 ± 0.22,1.03 ± 0.024,1,0.978 ± 0.025
CN1Cc2c(N)cccc2C(c2ccccc2)C1 (stereo unspecified) [Nomifensine maleate],0.973 ± 0.34,1.04 ± 0.051,1,1.01 ± 0.065
CC(=O)CC(c1ccccc1)c1c(O)c2ccccc2oc1=O (stereo unspecified) [Warfarin],1.14 ± 0.45,0.797 ± 0.048,0.333,1.25 ± 0.027
CN(C)CCOC1=Cc2ccccc2Sc2ccc(Cl)cc21 [Zotepine],0.933 ± 0.24,0.983 ± 0.065,0.75,1.08 ± 0.11
O=C(CCCN1CCC(O)(c2ccc(Br)cc2)CC1)c1ccc(F)cc1 [Bromperidol],0.878 ± 0.23,1.03 ± 0.076,1,0.974 ± 0.038
Clc1ccc(C(Cn2ccnc2)OCc2c(Cl)cccc2Cl)c(Cl)c1 (stereo unspecified) [Isoconazole],3.36 ± 1.9,0.669 ± 0.052,0.167,1.64 ± 0.076
CNCC[C@@H](Oc1cccc2ccccc12)c1cccs1 [(R)-Duloxetine hydrochloride],1.15 ± 0.49,1.046 ± 0.0076,1,0.986 ± 0.044
C=CCOc1ccccc1OCC(O)CNC(C)C (stereo unspecified) [Oxprenolol hydrochloride],0.751 ± 0.34,1.002 ± 0.0059,0.75,1.0054 ± 0.00047
O=C(Cn1ccnc1[N+](=O)[O-])NCCO [Etanidazole],0.807 ± 0.34,1.06 ± 0.014,0.917,0.9304 ± 0.004
